# Compounds with a hit are over-represented: about 4% of the library has one in this group of screens.
# TROY NFkB inh – TROY signaling inhibition. Q293 LMP1-TROYcd NF-kB luciferase reporter, 4 h. inhibition, % at 10 µM. actives 0.98% (n = 360,000);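 active = compounds whose plate-normalised and pattern-corrected inhibition of the luciferase reporter signal at the single screening dose is 50% or more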
# TWEAK Fn14 block – blocks TWEAK-Fn14 interaction in a reporter cell assay. inhibition, % at 10 µM. TWEAK-stimulated Fn14 reporter cells, luciferase luminescence, 8 h. actives 2% (n = 360,000); in the data active = inhibition above about 50%
# HIF-2a block – inhibitors of HIF-2a. inhibition, % at 18.8 µM. AID 624352. actives 0.72% (n = 360,000). 786-0 RCC cells HIF-2a reporter, luciferase luminescence, overnight;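 active = inhibition of the luminescence signal of 40% or more relative to plate controls, in a single-dose primary screen at 18.75 µM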
# MITF TRPM1 inh – reduces MITF-dependent TRPM1 promoter luciferase signal | SK-MEL-5 TRPM1 promoter luciferase, 24 h | inhibition, % at 12.5 µM | actives 0.83% (n = 330,000);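 active = mean inhibition across replicates of 60% or more, whatever share of single replicates reaches that level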
# Peg3 prom inh – Peg3 promoter activity inhibition | HeLa PEG-Prom luciferase reporter, luminescence, overnight | inhibition, % at 20 µM | actives 1.7% (n = 360,000) | AID 588405;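 active = inhibition of at least 50% at 20 µM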
# LMP1 NFkB inh – reduces LMP1-driven NF-kappaB luciferase signal; LMP1-induced NF-kappaB luciferase reporter cells, luminescence; inhibition, % at 12.5 µM; actives 0.69% (n = 350,000); AID 504558; in the data active = inhibition above about 41%;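 also: 0% = neutral control wells and 100% = reference inhibitor control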
# Starred values were filed as active, the others as inactive; x = no result given; ! = repeats disagree.
SMILES,TROY NFkB inh,TWEAK Fn14 block,HIF-2a block,MITF TRPM1 inh,Peg3 prom inh,LMP1 NFkB inh
CC=C(CC)C1(CCC)C(=O)NC(=S)NC1=O,-10,7,7,-4,4,-1
CCOC(=O)C1=C(NC(=S)NC(=O)c2ccccc2)c2ccccc2CC12CCCC2,12,7,0,2,50*,16
COc1ccc(-c2ccc3c(c2)CN(C(=O)CCc2ccccc2)Cc2cnnn2-3)cc1,20,-16,11,x,26,x
Oc1c(Cl)c(Cl)c(Cl)c(Cl)c1Cl,64*,5,-11,-2,26,-8
COc1ccc2[nH]c(C)c(CCNCc3cccnc3)c2c1,-18,-12,8,14,11,-2
CCCCC(CC)COCCCN=Cc1c(O)[nH]c(=S)[nH]c1=O (stereo not given),6,60*,25,x,15,x
COc1ccc(CNCCc2c[nH]c3ccccc23)c(OC)c1C,4,4,3,-3,109*,0
Fc1ccccc1CCNCc1ccccc1,5,0,-4,-11,-18,-2
COC(=O)C(O)(c1ccc(NC(=S)NC(=O)c2ccc(Cl)cc2Cl)c(C)c1)C(F)(F)F (stereo not given),64*,56*,12,10,8,10
O=C([O-])c1ccc(-[n+]2c(-c3ccccc3)cc(-c3ccccc3)cc2-c2ccccc2)cc1,-1,-11,17,3,-20,1
CCC1(Cc2ccccc2)C(=O)NC(=S)N(C)C1=O (stereo not given),7,10,20,8,8,1
C=CCn1c(O)c(/C(C)=N/N2CCCCCC2)c(=O)[nH]c1=O,12,5,3,8,3,6
CC(=O)OC(C)(C)/C=C/C(=O)C(C)(O)C1C(O)CC2(C)C3CC=C4C(CC(O)C(=O)C4(C)C)C3(C)C(=O)CC12C (stereo not given),61*,63*,78*,88*,97*,12
O=[N+]([O-])/C=C1/NCCN1Cc1ccc(Cl)nc1,10,3,18,9,4,3
Cc1nn(Cc2ccccc2)c(C)c1C(=O)OCC(=O)Nc1cc(S(C)(=O)=O)ccc1Cl,2,-31,14,-13,2,5
S=C(NCCc1ccccc1)N1Cc2ccc(Br)cc2-n2nncc2C1,5,-37,4,x,51*,x
COC(=O)C1=C(c2ccc(OC(F)(F)F)cc2)C[C@@H]2CC[C@H]1N2C(=O)NCCOc1ccc(OC)cc1,13,12,16,10,-2,-4
COC(=O)c1nc(-c2ccc3c(n2)C(=O)C(N)=C(OC)C3=O)c(N)c(-c2ccc(OC)c(OC)c2O)c1C,27,-3,37,100*,53*,-4
Cc1cccc(C(O)(C(=O)O)c2ccccc2)c1 (stereo not given),-5,13,0,2,100*,3
CCOC(=O)C1C(OC(=O)c2ccccc2)CC2CCC1N2C (stereo not given),-7,-6,11,-1,2,73*
CC1CCCC(NC(=O)COC(=O)c2cn(C)c3ccccc23)C1C (stereo not given),-3,8,-13,0,1,-4
COc1ccc(CN2C(=O)NC(=O)/C(=C\c3ccco3)C2=O)cc1,15,20,42*,13,29,2
CC1CC(OC(=O)c2ccccc2)CC(C)N1C (stereo not given),13,11,4,12,-2,4
COC(=O)C1=C(c2ccc(F)cc2OCc2ccccc2)C[C@@H]2CC[C@H]1N2C(=O)NCCN1CCOCC1,-12,-11,8,0,-19,2
CN1C(=O)NC(=O)C2(CCCC2)C1=O,9,5,11,-2,3,-3
SMILES,TROY NFkB inh,TWEAK Fn14 block,HIF-2a block,MITF TRPM1 inh,Peg3 prom inh,LMP1 NFkB inh
O=C(CCN1CC1)OCCOC(=O)CCN1CC1,-1,5,8,10,13,0
CCOc1cccc(CNCCc2c(C)[nH]c3ccc(OC(F)(F)F)cc23)c1O,-11,14,6,98*,107*,-19
CCC(=NCCc1c[nH]c2ccccc12)c1c(O)n(C)c(=O)n(C)c1=O,31,39,2,5,1,3
CCC(c1nnnn1-c1ccc(OC)cc1)N1CCC(n2c(=O)[nH]c3ccccc32)CC1 (stereo not given),22,7,4,x,23,x
CN(C)[C@@H]1C(=O)C(C(N)=O)=C(O)[C@@]2(O)C(=O)C3=C(O)c4c(O)cccc4[C@@](C)(O)[C@H]3[C@H](O)[C@@H]12,-1,-12,9,2,12,90*!
CCOC(=O)[C@]12Cc3cc(C)ccc3[C@H]1N(C1CCCCC1)C(=O)c1cc(OC)ccc12,54*,101*,85*,x,x,x
Cc1c(N=Nc2c(O)[nH]c(=S)[nH]c2=O)c(=O)n(-c2ccccc2)n1C,13,-9,21,8,0,6
CC(=O)OC1C(=O)OCC23CCC4(C)OC4C2OC2CC(OC(=O)C=CC=CC(=O)OCCC1C)C3(C)C21CO1 (stereo not given),84*,99*,72*,83*,100*,81*
Cc1ccc(OC(=O)N(C)C[C@H]2OCc3cnnn3CCCC(=O)N([C@@H](C)CO)C[C@H]2C)cc1,-4,-7,3,x,32,-8
S=C=Nc1cccc(C2(N3CCCCC3)CCCCC2)c1,-5,-3,-15,75*,64*,-12
O=c1[nH]c2ccccc2n1C1CCN(C(c2ccnc3ccccc23)c2nnnn2-c2ccc3c(c2)OCCO3)CC1 (stereo not given),32,17,-19,x,62*,x
COc1ccc(-n2nnnc2C(c2ccccc2OC(F)(F)F)N2CCC3(CC2)C(=O)NCN3c2ccccc2)cc1 (stereo not given),29,46,-13,x,57*,x
CC[n+]1c(/C=C/N(C)c2ccccc2)sc2ccc(Cl)cc21,-2,27,0,67*,35,20
Cc1cc(C)c2c(ccc3cccc[n+]32)c1,-16,-1,13,x,-1,x
CC[n+]1c(/C=C/C=C/c2ccc(N(C)C)cc2)sc2ccccc21,52*,56*,-19,71*,65*,39

# Compound activity from PubChem.
